Compound activity deposited in PubChem by National Center for Advancing Translational Sciences (NCATS).
Hits are enriched below; roughly 14% of the tested compounds scored in any of these assays.
HADH2 inhib = qHTS Assay for Inhibitors of HADH2 (Hydroxyacyl-Coenzyme A Dehydrogenase, Type II); 3-hydroxyacyl-CoA dehydrogenase type-2 (Homo sapiens), Q99714; recombinant HADH2, NADH fluorescence, beta-hydroxybutyryl-CoA; Potency, µM (top dose mostly 57.1 µM), inactives show at the top dose activity change, negative = inhibition, actives largely listed as inhibitors; 73,000 tested, 3.4% active; note: potency is the fitted concentration of half-maximal effect; % is set by controls: 0 for no effect and ±100 for the full control effect; nearly all actives have a fitted effect of over 60% in size
Target sequence (Q99714 whole entry, looked up, one chain of several): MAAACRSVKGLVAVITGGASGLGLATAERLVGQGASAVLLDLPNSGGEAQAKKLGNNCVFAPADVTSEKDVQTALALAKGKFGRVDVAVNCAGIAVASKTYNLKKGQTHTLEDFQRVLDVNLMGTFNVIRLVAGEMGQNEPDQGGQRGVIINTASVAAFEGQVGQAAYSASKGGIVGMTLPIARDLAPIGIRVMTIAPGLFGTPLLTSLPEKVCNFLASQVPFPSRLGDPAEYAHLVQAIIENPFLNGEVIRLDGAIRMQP
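Activity measured as NADH fluorescence gain (360/450 nm), taken as the change between first and last reads of a 4-min kinetic run. Conditions: pH 9.0 Tris buffer, 20 nM E. coli-expressed His-tagged enzyme, 1 mM NAD+, 90 uM beta-hydroxybutyryl-CoA; 15-min compound preincubation.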
AID923 = qHTS Assay for Allosteric/Competitive Inhibitors of Caspase-1: Spectroscopic Profiling in AFC Spectral Region. compound fluorescence, AFC spectral region (405/520 nm). Potency, µM (highest dose often 57.5 µM), for the others: top-dose fluorescence increase, hits mostly activators. 75,000 tested, 1.1% active; note: potency is the fitted concentration of half-maximal effect; 0% is about no effect
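Baseline compound fluorescence (AFC region, 405 nm ex/520 nm em) taken from the intercept of kinetic reads with 50 nM caspase-1 and 5 uM Ac-WEHD-AFC; normalized to an on-plate AFC standard curve; compounds titrated up to 57 uM.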
HSD17B inhib = qHTS Assay for Inhibitors of HSD17B4, hydroxysteroid (17-beta) dehydrogenase 4; 3-hydroxyacyl-CoA dehydrogenase type-2 (Homo sapiens), Q99714; recombinant HSD17B10, NADH fluorescence kinetic; Potency, µM (doses to about 57.1 µM), without a hit: top-dose activity change, negative = inhibition, most hits filed as inhibitors; 75,000 tested, 7.6% active;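 note: the protocol describes HADH2 (HSD17B10) and not the HSD17B4 of the title; potency is the fitted concentration of half-maximal effect; % is set by controls: 0 for no effect and ±100 for the full control effect; nearly all actives have a fitted effect of over 70% in size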
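Activity followed as NADH fluorescence increase (ex 360, em 450 nm) every 30 seconds for 4 min, using final 90 uM beta-hydroxybutyryl CoA and 1 mM NAD+. Recombinant His-tagged enzyme, 20 nM, pH 9.0 Tris buffer, 15 min compound preincubation.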
A350 fluor = qHTS Assay for Spectroscopic Profiling in A350 Spectral Region | Compound autofluorescence, 340/450 nm, Alexa 350 dye-equivalents; stronger effect = higher value | max dye-equivalent concentration, M | 59,000 tested, 11% active | AID 590, 2007; in the data active = max dye-equivalent concentration above about 10 nM; inconclusive = mostly about 1.1 nM to 9.6 nM
4-MU autofl = qHTS Assay for Spectroscopic Profiling in 4-MU Spectral Region. compound autofluorescence, 340/450 nm, 4-MU equivalents; stronger effect = higher value. max dye-equivalent concentration, M. 59,000 tested, 11% active. AID 589, 2007; in the data active = max dye-equivalent concentration above about 10 nM; inconclusive = mostly about 1.1 nM to 9.6 nM
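Compounds in 100 mM Tris, pH 8.0, sat 15 min at room temperature before fluorescence was read at 340 nm excitation/450 nm emission; a per-plate six-point 4-MU standard curve converted signals to dye-equivalent concentration at each compound concentration.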
CRE-bla Fsk = Cell signaling CRE-BLA (Fsk stim); CHO CRE-bla reporter (cAMP response element driving beta-lactamase), forskolin EC10, beta-lactamase ratio; Potency, µM (doses to about 38.2 µM), for inactives: top-dose activity change, negative = inhibition, hits mostly activators; 71,000 tested, 2.5% active; AID 662, 2007; active = well fitted activation curve with a large enough effect in the signal ratio, with a control signal flat, not every such curve was filed as active; inconclusive = small, poorly fitted or top-dose-only effect, or effect the other way, or a change in a side signal; the % refers to the signal ratio; note: potency is the fitted concentration of half-maximal effect; % of control where 0% means no effect
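CRE-bla CHO reporter cells treated with compound titration plus EC10 NKH 477 (water-soluble forskolin), incubated 3 h at 37 °C; CCF4 loading 2 h at room temperature, 460/530 nm emission ratio read, AC50 values derived for positive or negative modulators.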
* marks the source's active call; other numbers are inactive results; ! = a repeat was not active; [ ] = another dose, or the depositor's remark. Unless noted, calls come from the whole dose curve; as a rule, active = well fitted curve in the direction sought with a large enough effect; inconclusive = small, poorly fitted or top-dose-only effect, or another doubt; inactive = no such curve, though single readings can be large; an effect the other way counts as inactive or inconclusive.

`N#CCC(=O)Nc1sc2c(c1C(N)=O)CCCC2` gave HADH2 inhib -12.4%, AID923 -1.1%, HSD17B inhib 11.9% and CRE-bla Fsk 12.6µM*.
Screening Fc1ccc(-c2nnc3ccc(N4CCCC4)nn23)cc1 returned HADH2 inhib 23.5%, AID923 -1.8%, HSD17B inhib 25.1µM* and CRE-bla Fsk 18.3%.
For Clc1ccc(C2=Nn3c(nnc3-c3cccnc3)SC2)s1 the results were HADH2 inhib -4.6%, AID923 0.4%, HSD17B inhib -4.0%, A350 fluor inactive, 4-MU autofl inactive and CRE-bla Fsk 3.4%.
For CCCCNC(=O)CC1N=C2c3ccccc3N=C(SCC(=O)Nc3ccc(OC)cc3)N2C1=O (configuration not stated) the results were HADH2 inhib 3.5%, AID923 0.6%, HSD17B inhib -0.4%, A350 fluor inconclusive, 4-MU autofl inconclusive and CRE-bla Fsk 4.2%.
COc1nc(-c2ccccc2)ccc1-c1noc(-c2ccco2)n1 was read as HADH2 inhib 31.6µM*, AID923 1.6%, HSD17B inhib inconclusive, A350 fluor inconclusive, 4-MU autofl inconclusive and CRE-bla Fsk 23.5%.
N#Cc1nc(-c2ccccc2Cl)oc1N1CCCCC1 was read as A350 fluor 2.75e-08M* and 4-MU autofl 2.41e-08M*.
`CCOC(=O)c1c(C)[nH]c(C(=O)OCC(=O)Nc2cc(C)ccc2OC)c1C` gave HADH2 inhib 20.1%, AID923 0.8%, HSD17B inhib -5.0%, A350 fluor inactive, 4-MU autofl inactive and CRE-bla Fsk inconclusive.
Screening Nc1ncnc2nc[nH]c12.Nc1ncnc2nc[nH]c12.[Cl][Pt]([Cl])([Cl])[Cl] returned HADH2 inhib 3.98µM*, A350 fluor inactive, 4-MU autofl inactive and CRE-bla Fsk 0.6%[7.6 µM].
Screening COc1ccc2cc(CN(CCO)C(=O)c3ccccc3F)c(=O)[nH]c2c1 returned HADH2 inhib -17.1%, AID923 1.8%, HSD17B inhib 0.3%, A350 fluor inconclusive, 4-MU autofl inconclusive and CRE-bla Fsk 2.4%.
Screening Cc1cc2cc3c(=O)[nH]c(=O)[nH]c3nc2cc1C returned HADH2 inhib 8.8%[11.4 µM], AID923 3.1%[11.5 µM], HSD17B inhib 3.16µM*, A350 fluor 1.49e-07M*, 4-MU autofl 1.5e-07M* and CRE-bla Fsk 5.8%[7.6 µM].
`COc1cc2[nH]c(=O)n(CCC(=O)N3CCc4ccccc4C3)c(=O)c2cc1OC` gave HADH2 inhib -11.8%, AID923 0.2%, HSD17B inhib 31.6µM*, A350 fluor inactive, 4-MU autofl inactive and CRE-bla Fsk -0.6%.
Screening COCCNc1ncnc2ccc(-c3ccc(N(C)C)cc3)cc12 returned HADH2 inhib -25.8%, AID923 2.7%, HSD17B inhib -5.9%, A350 fluor inactive, 4-MU autofl inactive and CRE-bla Fsk 22.0%.
Screening O=C(Nn1cnnc1)c1ccccc1CCc1ccccc1 returned HADH2 inhib 5.9%, AID923 3.3%, HSD17B inhib 3.9%, A350 fluor 5.05e-08M*, 4-MU autofl 4.19e-08M* and CRE-bla Fsk -7.1%.
For CCc1ccc(NC(=O)c2cnc3scc(C)n3c2=O)cc1 the results were HADH2 inhib 7.7%, AID923 3.5%, HSD17B inhib inconclusive and CRE-bla Fsk -4.9%.
Screening CCOC(=O)C1CCN(C(=O)c2cnn3c(C)cc(C)nc23)CC1 returned HADH2 inhib inconclusive, AID923 -0.4%, HSD17B inhib 25.1µM*, A350 fluor inconclusive, 4-MU autofl inconclusive and CRE-bla Fsk inconclusive.
For O=C(O)C[C@@H](C(=O)O)C1c2ccccc2-c2ccccc21 the results were HADH2 inhib 11.0%[11.4 µM], AID923 1.0%[11.5 µM], HSD17B inhib -2.3%[11.4 µM], A350 fluor inactive, 4-MU autofl inactive and CRE-bla Fsk 5.0%[7.6 µM].
For COC(=O)c1c(NC(=O)c2ccoc2C)sc2c1CCC2 the results were HADH2 inhib 31.6µM*, AID923 2.0%, HSD17B inhib 25.1µM*, A350 fluor 7.23e-08M*, 4-MU autofl 6.82e-08M* and CRE-bla Fsk 8.2%.
`CCn1c(SCc2nc3ccccc3[nH]2)nnc1-c1ccncc1` gave HADH2 inhib -0.4%, AID923 5.4%, HSD17B inhib 14.4%, A350 fluor 1.03e-08M*, 4-MU autofl 1.19e-08M* and CRE-bla Fsk 23.0%.
For CCOc1ccccc1Oc1c(C)oc2c(CN3CCN(CCO)CC3)c(O)ccc2c1=O the results were HADH2 inhib 173.0%, AID923 5.4%, HSD17B inhib 31.6µM*, A350 fluor 1.98e-06M*, 4-MU autofl 1.36e-06M* and CRE-bla Fsk 2.9%.
For C[C@@H]1CC2(OC3C[C@@]4(C)C5=CC[C@H]6C(C)(C)C(O[C@@H]7OC[C@@H](O)[C@H](O)[C@H]7O)CC[C@@]67C[C@@]57CC[C@]4(C)C31)OC(O)C1(C)OC21 (some centres not stated) the results were HADH2 inhib 5.3%, AID923 -0.3%, HSD17B inhib 5.1% and CRE-bla Fsk -11.1%.
Cc1cc(O)c(C)c(O)c1C(=O)O was read as AID923 1.0% and HSD17B inhib 5.6%.
Screening Cc1ccc(Cl)cc1 returned HADH2 inhib -0.5%, AID923 -0.2%, HSD17B inhib 0.1% and CRE-bla Fsk -9.6%.
Screening COCc1nc2c([nH]1)c(=O)n(C)c(=O)n2CC(C)C returned HADH2 inhib 11.9%, AID923 -1.8%, HSD17B inhib 11.4%, A350 fluor inactive, 4-MU autofl inactive and CRE-bla Fsk 12.6µM*!.
Screening OCCCCNc1cccc2ccccc12 returned HADH2 inhib 31.6µM*, AID923 2.3%, HSD17B inhib 25.1µM*, A350 fluor 1.81e-07M*, 4-MU autofl 2.26e-07M* and CRE-bla Fsk 2.3%.
Screening CCc1nc(SCC(=O)Nc2nccs2)c2oc3ccccc3c2n1 returned HADH2 inhib inconclusive, AID923 -0.5%, HSD17B inhib -12.0%, A350 fluor inactive, 4-MU autofl inactive and CRE-bla Fsk 1.26µM*.
